Results: PubChem BioAssay AID686978 (National Center for Advancing Translational Sciences (NCATS), 2013)
The campaign covered roughly 420,000 compounds. About 64,000 (15%) were called active. Another 27% or so got no clear call; they are omitted. Calls follow the shape of the dose curve; as a rule, active = well fitted inhibition curve with a large enough effect; inconclusive = small, poorly fitted or top-dose-only effect; inactive = flat fitted curve, though single readings scatter. Only a sample is shown. Where a call stands in place of a potency, no number is given.

Assay: qHTS for Inhibitors of human tyrosyl-DNA phosphodiesterase 1 (TDP1): qHTS in cells in absence of CPT; also: nearly all actives have a fitted effect of over 55% in size
Details: DT40 Tdp1-/- hTDP1 cells, no CPT, ATP luminescence, 48 h; activity change, negative = growth inhibition: at 46.2 µM (top of the series)
In short: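 Growth of hTDP1-complemented DT40 Tdp1-knockout cells is measured by ATP luminescence after at least 48 hr compound exposure at 37 °C, with DMSO substituting for the 20 nM CPT used in the parallel screen.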
Potency is read from the fitted curve at half-maximal effect.

Row | SMILES | Potency
1 | CCCS(=O)(=O)N1CCCC(C(=O)N2CCN(c3ccccc3)CC2)C1 (stereo not given) | inactive
2 | O=C(CCNS(=O)(=O)c1ccc(Br)cc1)NCC1CCCO1 (stereo not given) | inactive
3 | O=C(O)c1ccc(/C=C2\SC(=S)N(NC(=O)c3ccc(Br)cc3)C2=O)cc1 | inactive
4 | CCn1c(CC(=O)Nc2ccccc2)nnc1SCC(=O)N1CCOCC1 | inactive
5 | O=C1C=C(c2ccccc2)CCC1 | inactive
6 | CCc1ccccc1NC(=O)CSc1nnc([C@@H](NC(=O)OC(C)(C)C)C(C)C)o1 | inactive
7 | O=C(CSc1nnc2ccccn12)c1ccccc1 | inactive
8 | N#CC1(NC(=O)COC(=O)Cc2n[nH]c(=O)c3ccccc23)CCCCC1 | inactive
9 | CCOC(=O)C1(CCOC)CCN(Cc2cc3ccccc3s2)CC1 | 16.4 µM (active)
10 | CCN(CC)c1ccc(/C=N/NC(=O)CNC(=O)c2cccnc2)cc1 | inactive
11 | Cc1cc(C)c2c(NC(=O)C3CC3)nn(C)c2n1 | inactive
12 | Cn1cncc1COC(=O)c1ccc(Cl)cc1 | inactive
13 | CCOC(=O)CSc1nnc(CNC(=O)c2cccs2)n1-c1cc(OC)ccc1OC | inactive
14 | CN(C(=O)c1ccc2c(c1)N(Cc1cccc(Cl)c1)C(=O)c1ccccc1S2=O)C1CCCCC1 (stereo not given) | 23.1 µM (active)
15 | COC(=O)C1CCN(C(=O)COC(=O)c2cc(S(=O)(=O)N3CCOCC3)ccc2C)CC1 | inactive
16 | CSc1sc(C(=O)NC(=O)NCc2cccnc2)c(C)c1-c1ccon1 | inactive
17 | O=C(CSc1ccccc1)Nc1ccc(C(=O)Nc2cccc(O)c2)cc1 | inactive
18 | COC(=O)c1ccc(N(CC(=O)NC2CCCC2)C(=O)CNC(=O)c2ccco2)cc1 | inactive
19 | CCc1ccc(CN(C)C(=O)CCc2nnc(-c3ccc(-c4ccccc4)cc3)o2)nc1 | 11.6 µM (active)
20 | CCCNC(=O)C1CC(=O)N(c2ccc(OCc3ccccc3)cc2)C1 (stereo not given) | inactive
21 | CC1(c2cccc(N)c2)OCCO1 | inactive
22 | O=C1OC[C@@H]2CCCN2C(=O)[C@H](CC(=O)N(CCO)Cc2ccccc2)C/C=C\CC[C@@H]1Cc1ccc(F)cc1 | 18.4 µM (active)
23 | Cc1ccc(NC(=O)NC(=O)N(C2CCCCC2)S(=O)(=O)c2ccccc2)cc1 | inactive
24 | CCNC(=O)c1cc2n(n1)CCCN(Cc1ccc(C)cc1)C2=O | inactive

Row | SMILES | Potency
25 | CCCCCC(=O)Nc1ccc(C(=O)N/N=C/c2ccc([N+](=O)[O-])cc2)cc1 | inactive
26 | N#Cc1ccc(-c2nc3c(Cl)cc(C(F)(F)F)cn3c2Cc2ccccc2C(F)(F)F)cc1 | inactive
27 | COC(=O)CSc1snnc1-c1ccc(Cl)c(Cl)c1 | inactive
28 | COC(=O)C1=C(Nc2ccc(OC)cc2)C=C(C)C(C(=O)OC)C1c1ccc(C)cc1 (stereo not given) | 16.4 µM (active)
29 | Cc1cc(C)cc(NC(=O)COc2coc(CN3CCN(c4ccccc4)CC3)cc2=O)c1 | inactive
30 | COc1ccccc1C(=O)NC(=S)NC12CC3CC(CC(C3)C1)C2 | inactive
31 | Cc1ccsc1C1C(C#N)=C(N)OC2=C1C(=O)CC(C)(C)C2 (stereo not given) | inactive
32 | CCCc1nn2c(=O)cc(COC(=O)c3ccc(NC(=O)COc4ccc(F)cc4)cc3)nc2s1 | inactive
33 | CSc1ccccc1C(=O)NCc1ccccc1 | inactive
34 | Cc1nc([N+](=O)[O-])cn1CC(=O)Nc1ccc2c(c1)OCO2 | inactive
35 | Cc1noc(C)c1C(=O)OC(C)C(=O)Nc1ccc2c(c1)OCO2 (stereo not given) | inactive
36 | Cc1ccc(S(=O)(=O)CC(=O)Nc2c(C)n(C)n(-c3ccccc3)c2=O)cc1 | inactive
37 | Cc1nc(N)[nH]c(=O)c1Oc1cccc(C(F)(F)F)c1 | inactive
38 | N#CC1(NC(=O)COC(=O)CCN=C2NS(=O)(=O)c3ccccc32)CCCCC1 | inactive
39 | O=C(Cn1cnc2c(nnn2-c2ccccc2)c1=O)N1CCC(Cc2ccccc2)CC1 | 20.6 µM (active)
40 | O=C(Oc1cccc(NC2=NS(=O)(=O)c3ccccc32)c1)c1ccncc1 | inactive
41 | CCCCN(CC(=O)NC(C)(C)C)C(=O)C(=O)Nc1ccc2c(c1)OCCO2 | inactive
42 | COc1cc(C(=O)OC(C)C(=O)NCC2CCCCC2)cc(NC(=O)c2ccco2)c1OC (stereo not given) | 20.6 µM (active)
43 | CSC1=NCCN1C(=O)Cc1cccc2ccccc12 | inactive
44 | CC(C)(C)OC(=O)N1CCC(C(=O)Nc2cccc(C(=O)NCCc3ccccc3)c2)CC1 | 14.6 µM (active)
45 | Cc1ccc(-c2cc(C(=O)N/N=C/C=C/c3ccco3)c3ccccc3n2)cc1C | 8.2 µM (active)
46 | COC(=O)c1ccccc1NC(=O)c1cc(-c2ccccc2O)no1 | inactive
47 | O=C(NCc1cccnc1)Nc1ccccc1F | inactive
48 | COc1ccc2nc(N3CCCC(O)C3)c(C#N)cc2c1 (stereo not given) | inactive

Row | SMILES | Potency
49 | COc1ccccc1C(=O)NC(=O)COC(=O)C1CC1 | inactive
50 | CNC(=O)c1csc(-c2ccccc2)n1 | inactive
51 | O=C(Nc1ccc2oc(-c3ccc4ccccc4c3)nc2c1)c1cccs1 | 23.1 µM (active)
52 | CCc1nc2c(OCc3ccc(Cl)cc3Cl)cccn2c1N(C)C(=O)C(C)C | 8.2 µM (active)
53 | O=C(O)C(c1ccccc1)C1(O)CCCCC1 (stereo not given) | inactive
54 | CC1CCCCN1Cc1c(O)ccc2c(=O)c(-c3cccc(Cl)c3)c(C(F)(F)F)oc12 (stereo not given) | inactive
55 | Cc1ccc(C)c(N2CCN(CCCNC(=O)Nc3ccc(Cl)cc3)CC2)c1 | 6.51 µM (active)
56 | CC1CC(C)CN(C(=O)CSc2nnc(CSc3ncccn3)n2C)C1 (stereo not given) | inactive
57 | CCC(C)NC(=O)Cn1nc(C(F)(F)F)c2c1CCC2 (stereo not given) | inactive
58 | CC(C)(C)OC(=O)NNc1c2ccccc2nc2ccccc12 | 13 µM (active)
59 | CCOC(=O)c1c(C)[nH]c(CCC(=O)NCCCN2CCN(c3cccc(Cl)c3)CC2)c1C | 16.4 µM (active)
60 | C=CCNC(=O)C1CC=CCC1C(=O)O (stereo not given) | inactive
61 | CCc1nnc(NC(=O)c2cc(S(=O)(=O)N3CCN(CC)CC3)ccc2Cl)s1 | inactive
62 | CC1Cc2[nH][nH]c(=O)c2C(C2CC2)O1 (stereo not given) | inactive
63 | CC(C)Cn1c(=O)c2ccccc2n2c(CCC(=O)NCc3ccccn3)nnc12 | inactive
64 | COc1ccccc1-c1nc(SC)n[nH]1 | inactive
65 | COc1ccccc1C1=Nc2cccc3cccc(c23)N1 | 5.17 µM (active)
66 | COc1cc(C2CC(=O)N3CN(Cc4ccccc4)CSC3=C2C#N)ccc1OCc1ccccc1 (stereo not given) | inactive
67 | COc1ccc2c(C)cc(SCC(=O)NCC3CCCO3)nc2c1 (stereo not given) | inactive
68 | Cc1ccc(C)c(S(=O)(=O)c2nnn3c2nc(N2CCOCC2)c2sccc23)c1 | 23.1 µM (active)
69 | S=C(Nc1ccc2c(c1)OCO2)N1CCCC1 | inactive
70 | CCCN(C(=O)CSc1nnnn1C)c1c(N)n(Cc2ccccc2)c(=O)[nH]c1=O | inactive
71 | O=S1(=O)CC(N2CCN(CCO)CC2)CN1Cc1cn(Cc2cccc(Cl)c2)nn1 (stereo not given) | inactive
72 | COC(=O)c1c(NC(=O)C(=O)N2CCCCC2)sc2c1CC(C)(C)OC2 | inactive

Row | SMILES | Potency
73 | COc1ccc(/C=C/c2noc(-c3ccccc3O)n2)cc1OC | inactive
74 | COc1ccc(CC(=O)NCc2nnc(SCC(=O)Nc3nccs3)n2C)cc1 | inactive
75 | OCC[C@H]1C[C@@H](O)[C@H](O)[C@]2(OCCCc3ccccc32)O1 | inactive
76 | CC(C)[C@H](NC(=O)Nc1ccc(S(N)(=O)=O)cc1)C(=O)O | inactive
77 | COc1ccc(N=C2C=CC(=O)O2)cc1 | 4.61 µM (active)
78 | CCC(=O)N1c2ccc(S(=O)(=O)CCC(=O)N3CCN(c4ccccc4)CC3)cc2CC1C (stereo not given) | inactive
79 | COCCNC(=O)CSc1c(C)cnc2c1c(=O)n(C)c(=O)n2C | inactive
80 | CC1(c2cccc([N+](=O)[O-])c2)CC(C)(C)N(C(=O)c2ccccc2)c2ccccc21 (stereo not given) | 18.4 µM (active)
81 | COc1ccccc1NC(=O)CSc1nnc(Cn2nnc(-c3ccccc3)n2)n1-c1ccccc1 | 20.6 µM (active)
82 | O=C(NCc1ccco1)C1CCCN1S(=O)(=O)c1ccccc1C(F)(F)F (stereo not given) | inactive
83 | COc1cc(C(=S)N2CCOCC2)ccc1O | inactive
84 | COC(=O)[C@H](C(C)C)n1c(C)c(C(C)=O)c(C(C)=O)c1C | inactive
85 | COc1ccnc(Oc2ccccc2)n1 | inactive
86 | CC(C)[C@H](NC(=O)c1ccc(F)cc1)C(=O)OCC(=O)NC(=O)c1cccn1C | inactive
87 | CCOc1ccc(/C=N\NC(=O)c2c(C)nc3cc(C)ccn23)cc1 | inactive
88 | COc1ccc(-c2cn(-c3ccc(OC)cc3)c(=S)[nH]2)cc1 | 18.4 µM (active)
89 | COC(C[C@@H](O)C[C@@H](O)[C@H](C)OCc1ccccc1)OC | inactive
90 | CCOc1ccccc1C(=O)NCCCn1ccnc1 | inactive
91 | O=C(NNC(=S)Nc1ccc(F)cc1)[C@H]1C[C@@H]1c1ccccc1 | inactive
92 | Cn1c(-c2ccc(C(F)(F)F)cc2)cc2onc(-c3ccccc3)c2c1=O | inactive
93 | O=C(O)C1C2C=CC(O2)C1C(=O)NCCc1cccc(Cl)c1 (stereo not given) | inactive
94 | CCOC(=O)c1c(NC(=O)c2cccs2)sc(C)c1C | inactive
95 | Cc1ccc(C(=O)NN(CCC#N)C2=NS(=O)(=O)c3ccccc32)cc1 | inactive
